In publication PMC4336329 (PLoS ONE, 2015):
The campaign covered roughly 310,000 compounds. About 2,200 (0.71%) showed an effect of 50% or more. The effect is printed as a negative number. The entries come from a sample that favours strong results as a whole.

The molecules below were run against human ether-à-go-go-related gene (hERG) potassium channel (human, UniProt Q12809) (assay: primary screen, population patch clamp on CHO cells stably expressing hERG; higher = less effect of the substance).
Chain of human ether-à-go-go-related gene (hERG) potassium channel (Q12809 whole entry, looked up): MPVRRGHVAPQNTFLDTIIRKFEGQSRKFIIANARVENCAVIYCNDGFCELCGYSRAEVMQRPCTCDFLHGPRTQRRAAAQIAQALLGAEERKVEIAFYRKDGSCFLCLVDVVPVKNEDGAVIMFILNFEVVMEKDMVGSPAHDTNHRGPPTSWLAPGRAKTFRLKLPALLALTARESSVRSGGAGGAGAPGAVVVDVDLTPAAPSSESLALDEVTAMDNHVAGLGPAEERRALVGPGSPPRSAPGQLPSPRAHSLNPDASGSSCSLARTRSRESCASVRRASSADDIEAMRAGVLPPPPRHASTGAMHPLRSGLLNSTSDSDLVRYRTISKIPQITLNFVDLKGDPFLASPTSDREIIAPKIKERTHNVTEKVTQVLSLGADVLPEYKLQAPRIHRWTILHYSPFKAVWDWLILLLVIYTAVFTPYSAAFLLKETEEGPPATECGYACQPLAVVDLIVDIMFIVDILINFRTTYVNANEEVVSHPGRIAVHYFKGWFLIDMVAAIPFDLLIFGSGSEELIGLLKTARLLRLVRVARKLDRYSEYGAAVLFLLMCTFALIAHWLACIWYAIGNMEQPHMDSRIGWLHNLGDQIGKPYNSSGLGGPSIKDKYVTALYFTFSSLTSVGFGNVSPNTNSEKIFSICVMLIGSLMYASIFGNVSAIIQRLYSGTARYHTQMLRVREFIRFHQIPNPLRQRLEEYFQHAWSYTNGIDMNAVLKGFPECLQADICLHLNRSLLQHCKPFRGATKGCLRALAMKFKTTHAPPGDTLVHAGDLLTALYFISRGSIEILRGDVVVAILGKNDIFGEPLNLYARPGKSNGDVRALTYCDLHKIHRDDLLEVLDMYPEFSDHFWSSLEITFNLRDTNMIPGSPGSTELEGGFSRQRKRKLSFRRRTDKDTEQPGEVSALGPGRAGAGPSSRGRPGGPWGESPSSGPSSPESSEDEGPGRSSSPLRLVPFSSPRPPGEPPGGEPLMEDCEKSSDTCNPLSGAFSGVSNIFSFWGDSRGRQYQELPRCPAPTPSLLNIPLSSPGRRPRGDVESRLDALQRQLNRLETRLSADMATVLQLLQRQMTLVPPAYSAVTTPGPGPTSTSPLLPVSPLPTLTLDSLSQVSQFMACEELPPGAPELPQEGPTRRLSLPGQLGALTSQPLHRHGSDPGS

Row | Structure (SMILES) | hERG current change (%, negative = inhibition) at 1uM [%]
1 | CC1CCN(CCCNC(=O)c2ccc(CSCc3cccc(Cl)c3)o2)CC1 | -62.4
2 | Cc1cccn2c(=O)c3cc(C(=O)NC4CCCCC4)c(=N)n(CCN4CCOCC4)c3nc12 | -51.7
3 | O=C(CCCc1ccccc1)N1CCN(c2ccc([N+](=O)[O-])cc2)CC1 | -48.2
4 | CC(C)N(C)CCOC(=O)/C=C/c1ccccc1.Cl | 12
5 | COC(=O)c1oc2ccccc2c1NC(=O)c1ccccc1O | 16.2
6 | Cc1ccc(NC(=O)C(=O)NCCN2CCN(Cc3ccc([N+](=O)[O-])cc3)CC2)cc1 | -53.3
7 | Cc1c2ccccc2nc2c(F)c(N(C)C)c(F)c(F)c12 | 19.7
8 | Cc1cc(N2CCN(c3ccccc3)CC2)nc(-n2nc(C)cc2C)n1 | -51
9 | Cc1ccc(C)c(S(=O)(=O)N2CCCOC2CNC(=O)C(=O)NC2CC2)c1 (stereo not drawn) | 19.9
10 | COc1cc(C2C(C#N)=C(N)Oc3n[nH]c(C)c32)cc2c1OCO2 (stereo not drawn) | -3.12
11 | COc1cc2c(cc1OC)CN(c1nc(CN3CCCCC3)nc3sc4c(c13)CCCC4)CC2 | -57.3
12 | COc1ccc(Cl)cc1Nc1nc(-c2sc(NC(=O)CC(C)C)nc2C)cs1 | 11.1
13 | O=C(Cn1c(C(=O)N2CCN(C3CCCC3)CC2)cc2sccc21)c1ccccc1 | -51
14 | COc1ccc(-c2nc(=S)[nH][nH]2)cc1OC | 10.4
15 | COCCN(C(=O)COC(=O)c1ccc2[nH]c(C)c(C)c2c1)c1c(N)n(Cc2ccccc2)c(=O)[nH]c1=O | 7.98
16 | COc1ccc(-c2c[n+]3c(n2-c2ccccc2)CCCCC3)cc1.[Br-] | 2.74
17 | COC(=O)c1nn(-c2cccc(C(F)(F)F)c2)ccc1=O | 8.73
18 | N/C(=N\OC(=O)CC1CCCCC1)c1ccncc1 | 12.3
19 | COc1ccccc1C(=O)Nc1c(C(=O)N(CCN(C)C)Cc2ccco2)oc2ccccc12 | -27.4
20 | Cc1cc(=O)n(C)c(=O)n1CCCCCCOc1ccc([N+](=O)[O-])cc1 | -11.1
21 | Cc1cc(N2CCN(c3ccc(F)cc3)CC2)n2ncnc2n1 | -14.8
22 | COC(=O)C(CCCCNC(=O)c1ccc([N+](=O)[O-])cc1)NC(=O)c1ccc([N+](=O)[O-])cc1 (stereo not drawn) | -84.2
23 | COc1ccc(-c2csc(N3C(=O)C4C5c6ccccc6C(c6ccccc65)C4C3=O)n2)cc1 (stereo not drawn) | 11.9

Row | Structure (SMILES) | hERG current change (%, negative = inhibition) at 1uM [%]
24 | CC(C)Oc1ccc(S(=O)(=O)N2CCOCC2)cc1NC(=O)C1=COCCO1 | 11
25 | CSC1=NC2(CC(c3ccccc3)Oc3cc(O)ccc32)CC(C)(C)N1 (stereo not drawn) | -68.8
26 | CCOC(=O)CN1CCC(c2cc(-c3ccc(Cl)cc3)n[nH]2)CC1 | 22.3
27 | OCCOc1ccc(CN2CCN(CCCc3ccccc3)C(CCO)C2)cc1 (stereo not drawn) | -19.8
28 | COc1ccc(C(=O)Nc2nc(N3C(=O)c4ccccc4C3=O)n(-c3ccccc3)n2)cc1 | 3.14
29 | Cc1ccc(C)c(OCC(O)CN2CCC(Cc3ccccc3)CC2)c1.Cl (stereo not drawn) | -43.1
30 | CCCCS(=O)(=O)N1CCC(C(=O)Oc2ccc(Cl)cc2)CC1 | 17.9
31 | C=CCn1c(COc2ccc(Cl)cc2)nnc1SCC(=O)N/N=C/c1cccc(O)c1 | 4.13
32 | COc1ccc(Cc2nnc(SCC(=O)Nc3ccc(C)c(Cl)c3)[nH]c2=O)cc1 | 5.51
33 | Cc1cc2n(n1)SC(Nc1cc(Cl)ccc1Cl)N2 (stereo not drawn) | 7.4
34 | Cc1c(F)cccc1NC(=O)CSCC(=O)Nc1ccccc1 | 5.59
35 | Cc1cccn2c(=O)c3cc(C(=O)NCC4CCCO4)c(=N)n(Cc4ccc(F)cc4)c3nc12 (stereo not drawn) | -80.4
36 | c1ccc(-c2nc(NC3CCCC3)c3ccccc3n2)cc1 | 18.4
37 | COc1ccc(OCC(=O)NNC(=O)C(=O)Nc2cc(OC)ccc2OC)cc1 | 13.5
38 | CCOC(=O)c1ccc(NC(=S)N(CCCN2CCCCCC2)Cc2ccco2)cc1 | -31.7
39 | Cc1cc(S(=O)(=O)N2CCN(c3c(C)cccc3C)CC2)ccc1F | -0.574
40 | CCCc1[nH]n(-c2ccc([N+](=O)[O-])cc2)c(=O)c1C=NCCCn1ccnc1 | -50.1
41 | c1ccc2[nH]c(NCCCN3CCOCC3)nc2c1 | 14.6
42 | N#Cc1c(N2CCCC(O)C2)nc(N)c2c(N)nc3c(c12)CC(=O)N3C12CC3CC(CC(C3)C1)C2 (stereo not drawn) | 8.76
43 | CN1CCN(NC(=O)c2ccccc2F)CC1 | 11.7
44 | COc1ccc(-c2[nH]ncc2CN(C)CCCN2CCOCC2)cc1F | 12
45 | CCCCN(C)CCN1C(=O)C2C(C(=O)Nc3ccc(C)cc3)C3C=CC2(O3)C1C(=O)NC1CCCCC1 (stereo not drawn) | 15.1
46 | CC(OC(=O)/C(C#N)=C/c1ccc(N(C)C)cc1)C(=O)NCc1ccco1 (stereo not drawn) | 6.56

Row | Structure (SMILES) | hERG current change (%, negative = inhibition) at 1uM [%]
47 | CCCCc1ccc(-c2nc(NC(=O)C3C4CCC(O4)C3C(=O)O)sc2C)cc1 (stereo not drawn) | 11.9
48 | OCCOCCn1c(C2CCCN2c2nc(-c3ccc(F)cc3)cs2)nc2cc(C(F)(F)F)ccc21 (stereo not drawn) | -73.2
49 | C/C(=N\Nc1nc2ccccc2[nH]1)c1ccc(C)o1 | 8.2
50 | CCOc1ccc2nc(C)cc(Nc3ccc4c(c3)OCCO4)c2c1.Cl | -47
51 | COc1cccc(NC(=O)CN2CCN(S(=O)(=O)c3ccc(F)cc3)CC2)c1 | 4.16
52 | Cc1nc(N2CCN(C(=O)COc3ccccc3)CC2)c2c(C)c(C)sc2n1.Cl | -29.3
53 | O=C(Oc1ccc(-c2nccc(-c3ccccn3)n2)cc1)c1cccc(C(F)(F)F)c1 | 5.53
54 | CCOc1ccc(CN2CCN(Cc3cccn3-c3cccnc3)CC2CCO)cc1 (stereo not drawn) | -86.3
55 | COCCNC(=S)Nc1ccc2nc(N3CCCC3)cc(C)c2c1 | -50.5
56 | O=C(NCCCn1ccnc1)/C(=C\c1ccco1)NC(=O)c1ccco1 | -10.8
57 | NS(=O)(=O)c1ccc(CCNC(=O)Cc2ccc(S(=O)(=O)N3CCCC3)s2)cc1 | 14.9
58 | CC(=O)Nc1ccc(OS(=O)(=O)c2ccc(Cl)cc2)cc1 | -1.62
59 | O=C(Nc1ccccc1)c1cc(S(=O)(=O)N2CCCCC2)ccc1N1CCOCC1 | 12.6
60 | CCCCN(C)C1=Nc2cccc3cccc1c23 | -54.9
61 | S=C(c1ccc(-c2ccccc2)cc1)N1CCOCC1 | 7.87
62 | CCn1cc(/C=C/C(=O)Nc2c(C)nn(Cc3ccccc3C)c2C)cn1 | 15.5
63 | O=C(O)C1C2C=CC(C2)C1C(=O)NCc1ccoc1 (stereo not drawn) | 14.3
64 | Cc1ccc(-c2noc(CN3CCCCC3)n2)cc1 | 31.5
65 | COc1ccc(C)cc1NC(=O)C1CCCN(S(=O)(=O)c2ccc(-n3cnnn3)cc2)C1 (stereo not drawn) | -71.4
66 | O=C(N/N=C/c1ccc2c(c1)OCO2)c1ccc(COCC(F)(F)C(F)F)cc1 | 9.11
67 | COc1cc(NC(=O)C/C(C)=N/NC(=O)C(=O)NC2CCCCC2)c(OC)cc1Cl | -66.8
68 | CN1CCN(CCCNC(=O)c2ccc(CSCc3cccc(Cl)c3)o2)CC1 | 1.54
69 | CC(Sc1nc(-c2ccccc2)cc(C(F)(F)F)n1)C(=O)NCc1ccco1 (stereo not drawn) | 4.96

Row | Structure (SMILES) | hERG current change (%, negative = inhibition) at 1uM [%]
70 | CCOc1ccc(NS(=O)(=O)c2ccc(NS(=O)(=O)c3ccc(SC)cc3)cc2)cc1 | 9.23
71 | CSc1nc(C)c2c(n1)N(c1ccc(F)cc1)CC2 | 20.1
72 | O=C(NC1CCN(Cc2ccccc2)CC1)C1CCN(S(=O)(=O)c2ccc(Cl)cc2)CC1 | -16.9
73 | Cc1ccccc1C(=O)Nc1ccnn1C1CCN(Cc2ccccn2)CC1 | -14.6
74 | CCCCN(Cc1ccccc1)C1CCN(Cc2ccccc2)CC1 | -14.5
75 | O=C(Nc1ccc(Cl)cc1)c1cncs1 | 11.3
76 | O=C(Nc1ncn[nH]1)c1ccc([N+](=O)[O-])cc1[N+](=O)[O-] | 18.3
77 | N=c1c(C(=O)NC2CCCC2)cc2c(=O)n3ccccc3nc2n1Cc1ccccc1 | -55.9
78 | Cc1ccc(-c2ccc(/C=C3\SC(N4CCOCC4)=NC3=O)o2)cc1 | -54.6
79 | O=C(CSc1cn(Cc2ccccc2)c2ccccc12)N1CCOCC1 | -4.92
80 | CCn1c2ccccc2c2cc(CNCc3ccc(OC)cc3OC)ccc21.O=C(O)C(=O)O | -47.5
81 | COc1cc(C(=S)N2CCC(Cc3ccccc3)CC2)ccc1OCC(N)=O | 3.73
82 | COc1ccc(NC(=S)N2CCC(NC(=O)c3ccc(OC)cc3)CC2)cc1 | 11.3
83 | COc1ccccc1-c1nnc2sc(-c3cc4ccccc4o3)nn12 | -0.794
84 | COc1ccccc1N1CCN(CCCC(=O)c2ccc(F)cc2)CC1 | -43.2
85 | COc1cccc(-c2c(C#N)c(N)nc3c2c(C)nn3-c2ccccc2)c1O | 1.84
86 | Nc1ccccc1SCC1CSc2nc3ccccc3c(=O)n21 (stereo not drawn) | -7.26
87 | CC(C(=O)O)N1CCCCC1.Cl (stereo not drawn) | -4.62
88 | CCC(C)NCCCOc1ccc([N+](=O)[O-])cc1.O=C(O)C(=O)O (stereo not drawn) | -73.7
89 | COC(=O)COc1ccc(S(=O)(=O)N2CCOCC2)cc1 | 13.1
90 | CCC(=O)O[C@]1(C(=O)CCl)[C@@H](C)C[C@H]2[C@@H]3CCC4=CC(=O)C=C[C@]4(C)[C@@]3(F)[C@@H](O)C[C@@]21C | 18
